# A selection: hits, their analogues and other compounds. The true share with any hit is near 5.4%.
# rCAG RNA binder = binders of r(CAG) RNA repeats, primary screen, biochemical, fluorescence. r(CAG) RNA repeat, TO-PRO-1 dye displacement fluorescence. inhibition, % at 3 µM. 370,000 compounds, 1.3% hits;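 active means inhibition above the plate cutoff, the mean of all test compounds on that plate plus 3 SD, cut at about 35% in these data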;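 further: 0% = DMSO alone and 100% = 100 µM mitoxantrone as full dye displacement; higher means more dye released from RNA so lower well fluorescence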
# A3A deaminase = APOBEC3A ssDNA deaminase inhibitors, primary screen, selectivity assay for APOBEC3G inhibitor project, biochemical, FAM/TAMRA oligo cleavage fluorescence. inhibition, % at 20 µM. recombinant A3A, FAM/TAMRA ssDNA deamination fluorescence. DNA dC->dU-editing enzyme APOBEC-3A (Homo sapiens), P31941. 330,000 compounds, 0.41% hits;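 active means at least 40% inhibition at 20 µM here, with at most 30% in a related deaminase screen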;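 further: plate controls were A3A with DMSO for no effect and wells lacking A3A enzyme for full effect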
# Target sequence (P31941 whole entry, looked up): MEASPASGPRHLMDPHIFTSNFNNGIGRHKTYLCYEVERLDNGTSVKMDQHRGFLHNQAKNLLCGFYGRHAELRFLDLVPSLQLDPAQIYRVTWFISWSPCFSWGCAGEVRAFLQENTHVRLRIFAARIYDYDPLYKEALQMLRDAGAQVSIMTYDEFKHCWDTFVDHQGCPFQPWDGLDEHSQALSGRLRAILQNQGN
# ALR inh = inhibitors of human ALR sulfhydryl oxidase, primary screen, biochemical, H2O2 detection, HRP-luminol luminescence, single point. FAD-linked sulfhydryl oxidase ALR (Homo sapiens), P55789. purified ALR, DTT oxidation. inhibition, % (no concentration beside the values). 290,000 compounds, 3.8% hits. AID 485317, 2010;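 active means mean replicate inhibition above about 79%, with every replicate also reaching it, limit read from the data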
# aDG glyco up = activators of alpha-DG glycosylation, primary screen, uHTS, Pro5-aDG cells, AlphaScreen; alpha-DG glycosylation AlphaScreen (IIH6); 0% Pro5, 100% B10-LARGE cell signal; 360,000 compounds, 0.22% hits; AID 624168, 2012; activation, % at 10 µM;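 active means activation of at least 8% versus controls, or a plate z-score of at least 8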;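 further: Pro5 are CHO cells carrying HIG-tagged alpha-DG that lacks glycosylation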
# APOBEC3G inh = APOBEC3G DNA deaminase inhibitors, primary screen, biochemical, fluorescence, single-stranded DNA substrate, uHTS; 330,000 compounds, 0.28% hits; recombinant A3G, ssDNA deamination FAM/TAMRA fluorescence; inhibition, % at 20 µM; DNA dC->dU-editing enzyme APOBEC-3G (Homo sapiens), Q9HC16;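 active means inhibition of at least 40% at 20 µM, with no more than 30% in the related APOBEC3A deaminase screen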;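 further: plate controls were DMSO wells with A3G for no effect and wells lacking A3G enzyme for full effect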
# PHOSPHO1 block = PubChem AID 1565; Phosphoethanolamine/phosphocholine phosphatase (Homo sapiens), Q8TCT1; recombinant PHOSPHO1, absorbance phosphatase assay; inhibition, % at 13.3 µM; 290,000 compounds, 1.1% hits; in the data active means inhibition above about 60%
# Target sequence (Q8TCT1 whole entry, looked up): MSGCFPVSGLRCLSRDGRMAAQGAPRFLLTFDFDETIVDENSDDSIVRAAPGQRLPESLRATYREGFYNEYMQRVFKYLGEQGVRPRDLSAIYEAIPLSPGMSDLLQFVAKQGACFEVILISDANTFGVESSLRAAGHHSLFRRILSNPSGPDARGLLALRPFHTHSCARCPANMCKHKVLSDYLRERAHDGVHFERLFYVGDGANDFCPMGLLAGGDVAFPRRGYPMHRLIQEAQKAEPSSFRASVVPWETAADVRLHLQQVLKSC
# The depositor's hits bear a star; ? = inconclusive; . = no result shown.
SMILES,rCAG RNA binder,A3A deaminase,ALR inh,aDG glyco up,APOBEC3G inh,PHOSPHO1 block
O=C1Nc2ccc([N+](=O)[O-])cc2OC1CCN1CCN(c2ccccc2)CC1 (configuration not stated),-2,0,94*,0,-4,23
Cc1cc(C(=O)Nc2sc3c(c2C#N)CCCC3)no1,2,-1,97*,0,25,-4
COc1ccccc1NC(=O)CSc1nc(O)cc(=O)[nH]1,34,-2,98*,0,-5,-10
CCOC(=O)N1CCN=C1SCc1ccc(Cl)c(Cl)c1,-5,1,99*,0,-3,32
CC[C@@]1(c2cccc(C)c2)C(=O)N(C(=O)OC)N1C(=O)OC,5,-4,83*,0,-13,25
CCN(CC)CCn1c2c(c(SCC(=O)Nc3ccc(C)c(F)c3)nc1=O)CCCC2,-10,-1,97*,0,-2,.
CN(C(=O)c1cccc(NC(=O)Cc2cccc(NC(=O)C3CCN(C(=O)C4CCCCC4)CC3)c2)c1)C1CCC1,2,.,.,0,.,.
Clc1ccc(-c2nc3cnccn3c2Nc2ccc3c(c2)OCO3)cc1,3,-3,98*,0,-7,30
CCc1nc(N[C@@H](Cc2c[nH]c3ccccc23)C(=O)O)c2oc3ccccc3c2n1,36*,-12,89*,0,-4,20
COC(=O)[C@H](C)N(Cc1cn(Cc2ccccc2)nn1)S(=O)(=O)c1ccccc1Br,1,.,.,.,.,.
COc1ccc(Nc2ccnc(Nc3ccc(OC)cc3)n2)cc1,-1,0,98*,1,-7,2
C/C(=N\Nc1ncc(Cl)cc1Cl)c1ccc(N2CCOCC2)cc1,-1,-8,38,0,-3,8
O=C1NC(=S)S/C1=C1\Sc2ccccc2N1CCCS(=O)(=O)O,0,-1,?,0,-4,72*
CCn1c(COc2ccc(C(C)C)cc2)nnc1SCC(=O)Nc1nccs1,1,-2,-13,0,-2,97*
Cc1ccccc1NC(=O)CSCCO,1,-2,-3,0,-7,-4
CCOC(=O)/C(=N\Nc1cc(Cl)ccc1Cl)N1CCOCC1,-2,-3,98*,0,-9,8
Cc1cc(C)c2c(c1)-c1c(ssc1=S)C(C)(C)N2C(=O)CSc1nncn1C,-7,0,-3,0,-1,62*
COc1ccc(OC)c(CN2C(=O)CCCCC2(C)c2nnnn2C2CCCC2)c1 (configuration not stated),2,.,.,.,.,.
O=[N+]([O-])c1cc(S(=O)(=O)N2CCCC2)ccc1O,1,0,-25,0,-11,5
CCOC(=O)c1ccc(Cl)c(NC(=O)c2ccc(-c3ccccc3)cc2)c1,-1,-2,-3,0,-8,66*
O=C(C1CC(=O)N(c2ccc(F)c(Cl)c2)C1)N1CCOCC1 (configuration not stated),2,.,.,0,.,.
COC(=O)[C@@]12CCCCC=C1N(CCc1ccc(Cl)cc1)C(=O)[C@H]2CC(=O)NCC12CC3CC(CC(C3)C1)C2,10,.,.,.,.,.
C=CC[C@@H]1NN2C(=O)[C@@H](CCCC)[C@@H]3c4cc5ccccc5cc4C=NN3[C@@H]2c2cc3ccccc3cc21,9,.,.,.,.,.
COc1cccc(-c2cn3nc4c(nc3n2)CCCC4)c1,.,-1,-17,0,0,41
Cc1cc(N2CCNC[C@H]2C)ccc1N1CCS(=O)(=O)CC1,4,.,.,.,.,.
SMILES,rCAG RNA binder,A3A deaminase,ALR inh,aDG glyco up,APOBEC3G inh,PHOSPHO1 block
COC(=O)c1cc2c(c3c4cc(F)ccc4n(S(=O)(=O)c4ccc(C)cc4)c13)C(=O)N(C)C2,11,.,.,.,.,.
CCOC(=O)/C(C#N)=C/c1cc2ccc(C)cc2nc1Cl,2,-3,96*,0,-4,6
CCn1c(COc2ccc(Cl)cc2)nnc1SCc1nc2ccccc2[nH]1,-3,-6,-2,0,-8,91*
O=C(Nc1ccccc1)c1cc(C2CCCCN2C(=O)c2ccccc2)on1 (configuration not stated),2,.,.,0,.,.
COc1ccc([C@@H]2CC=C(C(=O)O)[C@H](c3ccccc3)N2S(=O)(=O)c2ccccc2C)cc1,36*,-5,5,0,-11,.
CC(C)C[C@H]1COc2cc(NCc3ccc(Cl)c(Cl)c3)ccc2S(=O)(=O)N1,2,.,.,.,.,.
COc1cccc(Cn2cc(COC(=O)NCCc3c[nH]c4ccccc34)nn2)c1,4,.,.,.,.,.
CC1=C(SCc2ccccc2)C(=O)c2ccccc2C1=O,27,.,.,0,.,.
S=c1[nH]nc(-c2ccncc2)n1Cc1ccco1,1,0,96*,0,15,-14
Oc1cccc(N2Cc3ccccc3C2)c1,.,-2,-26,0,-6,16
CC(C)(C)c1ccc(S(=O)(=O)/N=C2\C=C(NS(=O)(=O)c3ccccc3)C(=O)c3ccccc32)cc1,59*,-1,31,0,-1,27
Cc1nc(Nc2ncc(C(=O)Nc3c(C)cccc3Cl)s2)cc(N2CCN(CCO)CC2)n1,2,.,.,.,.,.
CC(=O)Oc1ccc2nc(-c3ccc(Br)o3)oc(=O)c2c1,3,-4,80*,0,-6,.
COc1ccc(CN2CCC3CC2c2cc(Cl)ccc23)cc1 (configuration not stated),-2,.,.,0,.,.
COc1cc(/C=N/NC(=O)c2ccccc2O)ccc1OC(=O)CC1SC(=O)NC1=O (configuration not stated),17,-1,88*,0,-5,16
CCn1cc(-c2ccccc2)c(C(=O)O)c1-c1ccc(OC)cc1,0,-7,85*,0,3,.
CC(C)OC(=O)C1OC1(C)c1ccccc1 (configuration not stated),0,.,.,0,.,.
CC(=O)C1=C(C)N(Cc2ccc(F)cc2)C(=S)NC1c1cccc(F)c1 (configuration not stated),5,.,.,.,.,.
O=S1(=O)N[C@H](Cc2ccccc2)COc2cc(Br)ccc21,5,.,.,.,.,.
Cc1nn(-c2cc(N3CCCCC3)ccc2N)c(=O)c2ccccc12,1,1,99*,0,1,-29
N#C/C(=C\c1cn[nH]c1-c1ccccc1)C(=O)NC1CCCCCC1,2,9,48,0,2,24
Cc1ccc(C=Nc2ccc(N(C)C)cc2)o1,9,3,98*,0,4,-2
